Assay results from PubChem BioAssay (Tox21).
Results filed as inconclusive are left out. Values without a mark were called inactive. The call rests on the fitted dose curve; in most records, active means well fitted activation curve with a large enough effect in the signal ratio in the repeat runs, with a control signal flat (not every such curve was filed as active); inconclusive means weak or mixed curves; inactive means flat fitted curve, though single readings scatter; the % refers to the signal ratio.

Experiment: qHTS assay for small molecule activators of the heat shock response signaling pathway (AID 743210)
Settings: HeLa HSE-bla reporter, beta-lactamase ratio, 5 h; series mostly up to 62.6 µM; activation: at the top concentration
Excerpt: U.S. Tox21 Program National Center for Advancing Translational Sciences [NCATS] NIH Chemical Genomics Center [NCGC] U.S. Environmental Protection Agency [EPA] National Institutes of Environmental Health Sciences [NIEHS] National Toxicology Program [NTP] U.S. Food and Drug Administration [FDA] Tox21 Assay Overview: Various chemicals, environmental and physiological stress conditions may lead to the activation of heat shock response/ unfolded protein response (HSR/UPR). There are three heat shock transcription factors (HSFs) (HSF-1, -2, and -4) mediating transcriptional regulation of the human HSR. To identify the compounds that activate HSR signaling, HSE-bla HeLa cell line (Invitrogen, Carlsbad, CA, USA) containing a beta-lactamase reporter gene under the control of the heat shock response elements was used to screen the Tox21 10K compound library.
Tox21 Assay Protocol Summary: The CellSensor HSE-bla HeLa cells (Invitrogen, Carlsbad, CA, USA) were dispensed at 1500 cells/6uL/well into 1536-well black wall/clear bottom plates using a Multidrop combi (Thermo Fisher Scientific, Waltham, MA) dispenser. After the assay plates were incubated at 37 C and 5% CO2 overnight, 23 nL of compounds dissolved in DMSO, positive controls or DMSO only was transferred to the assay plate by a Pintool station (Kalypsys, San Diego, CA). The plates were incubated at 37 C for 5 h. After 1 uL of LiveBLAzerTM B/G FRET substrate was added using a Flying Reagent Dispenser (Beckman Coulter, Indianapolis, IN, USA), the plates were incubated at room temperature for 2.5 h, and fluorescence intensity was measured by an Envision plate reader (PerkinElmer, Shelton, CT).
On the % scale 0 is the no-effect control and ±100 the full control effect.

Compound	activation
Clc1ccc(C(Cl)(Cl)Cl)cn1	0.0831%
CC(C)NCC(O)c1ccc([N+](=O)[O-])cc1 (stereo not given)	0.0582%
c1ccc2c(c1)CCNC2	-0.181% [at 81.1 µM]
Cl/C=C/CCl	0.402% [at 81.1 µM]
C=CC=O	-0.0602% [at 81.1 µM]
COP(=O)(OC)O/C(C)=C/C(=O)N(C)C	0.51% [at 81.1 µM]
Cc1cccc2sc3nncn3c12	-1.46%
[O-][Br+2]([O-])O	0.166%
CC(C)(C)C(=O)Cl	0.195% [at 81.1 µM]
C=CC1(C)OC(=O)N(c2cc(Cl)cc(Cl)c2)C1=O (stereo not given)	0.403%
COc1ccccc1OC	-0.114%
CCC1(c2cccc(O)c2)CCCCN(C)C1 (stereo not given)	0.6%
O=C(Cl)c1ccccc1	-0.196% [at 81.1 µM]
CC(=NC#N)N(C)Cc1ccc(Cl)nc1	-0.157%
O=P(O)(O)c1ccccc1	0.114%
O=C/C=C/c1ccco1	0%
CCCOc1nn(C(=O)NS(=O)(=O)c2ccccc2C(=O)OC)c(=O)n1C	-0.855%
CCC(C)(C#N)N=NC(C)(C#N)CC (stereo not given)	-1.76%
CC1NCCOC1c1ccccc1 (stereo not given)	-1%
CC(=O)OCC1=C(C(=O)O)N2C(=O)[C@@H](N)[C@H]2SC1	-0.808% [at 29.1 µM]

Compound	activation
CCC1(c2ccccc2)CCC(=O)NC1=O (stereo not given)	2.14%
CCCCCCC(=O)CCCCCC/C=C/C[C@@H](O)[C@H](O)[C@@](N)(CO)C(=O)O	-1.52% [at 29.1 µM]
O=C(NC(=O)c1c(F)cccc1F)Nc1cc(Cl)c(F)c(Cl)c1F	0.114%
CN(C)CCc1c[nH]c2cccc(OP(=O)(O)O)c12	-1.18% [at 81.1 µM]
CCN[C@H](C)Cc1cccc(C(F)(F)F)c1	-0.0874% [at 81.1 µM]
CCCN1CCC[C@@H]2Cc3nc(N)ncc3C[C@H]21	3%
CCOP(=O)(CN(CCO)CCO)OCC	-1.07%
CCCCS(=O)(=O)Cl	-1.04%
C=C1CC[C@@]2(O)[C@H]3Cc4ccc(O)c5c4[C@@]2(CCN3CC2CC2)[C@H]1O5	-1.4%
OCC(Cl)CCl (stereo not given)	-0.347%
BrCC1CO1 (stereo not given)	-2.31% [at 81.1 µM]
CCN1CCCC1CNC(=O)C(O)(c1ccccc1)c1ccccc1 (stereo not given)	-0.45%
O=C(Cl)/C=C/C(=O)Cl	-1.29% [at 81.1 µM]
CON(C)C(=O)Nc1ccc(Br)cc1	-0.0049%
COc1cc(CC(C)N)cc(OC)c1OC (stereo not given)	-1.05% [at 81.1 µM]
C=C1C[C@@H]2[C@H](CC[C@]3(C)C(=O)CC[C@@H]23)[C@@]2(C)C=CC(=O)C=C12	3.19%
NNC(N)=O	0.149% [at 81.1 µM]
ClCCCCCCCl	0.652%
CC(C)(N)Cc1ccc(Cl)cc1	0.815%
CC(C)(C1CCC(O)CC1)C1CCC(O)CC1 (stereo not given)	1.64%
